Laboratory results: PubChem BioAssay (NCI)
The panel holds about 83,000 compounds, 20% with a hit somewhere; the sample as a whole holds those more often.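 Assay: single dose, 48 h. Readout: percent growth (0 = no net growth; negative = cell death). Active: <10.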 Unmarked numbers belong to inactive results. Calls of active or inactive are those of the source.

How the values were obtained:
Experiment in all cases: NCI-60 one-dose screen, 48 h (100 = growth as untreated, 0 = no growth, -100 = all killed)
Settings in all cases: 10 µM unless noted
DU-145 prostate = system: DU-145 prostate
K-562 leukemia = system: K-562 leukemia
MDA-MB-231 breast = system: MDA-MB-231 breast
RXF 393 renal = system: RXF 393 renal
SF-268 CNS = system: SF-268 CNS
SF-295 CNS = system: SF-295 CNS
SF-539 CNS = system: SF-539 CNS
UACC-257 melanoma = system: UACC-257 melanoma
M14 melanoma = system: M14 melanoma
HCT-15 colon = system: HCT-15 colon
HT29 colon = system: HT29 colon
SNB-75 CNS = system: SNB-75 CNS
SNB-19 CNS = system: SNB-19 CNS
U251 CNS = system: U251 CNS
PC-3 prostate = system: PC-3 prostate
SK-MEL-5 melanoma = system: SK-MEL-5 melanoma
UACC-62 melanoma = system: UACC-62 melanoma
LOX IMVI melanoma = system: LOX IMVI melanoma
SK-MEL-28 melanoma = system: SK-MEL-28 melanoma
MALME-3M melanoma = system: MALME-3M melanoma

COc1ccc(/C=C2\CCCC3=C2N=C2SC(C)=NN2C3c2ccc(OC)c(OC)c2)cc1OC (stereo not drawn)
growth (DU-145 prostate): 16.1%
growth (K-562 leukemia): 14.5%
growth (MDA-MB-231 breast): 28.6%
growth (RXF 393 renal): 40.4%
growth (SF-268 CNS): 39%
growth (SF-295 CNS): 25.3%
growth (SF-539 CNS): 6.88% (active)
growth (UACC-257 melanoma): 51.9%
growth (M14 melanoma): 19.8%
growth (HCT-15 colon): 28.3%
growth (HT29 colon): 4.84% (active)
growth (SNB-75 CNS): 27.7%
growth (SNB-19 CNS): 45%
growth (U251 CNS): 15.5%
growth (PC-3 prostate): 40%
growth (SK-MEL-5 melanoma): 24.2%
growth (UACC-62 melanoma): 34.6%
growth (LOX IMVI melanoma): 1.41% (active)
growth (SK-MEL-28 melanoma): 58.9%

Cc1cc2nc3c(=O)[nH]c(=O)nc-3n(CC=O)c2cc1C
growth (DU-145 prostate): 116%
growth (K-562 leukemia): 96%
growth (MALME-3M melanoma): 112%
growth (MDA-MB-231 breast): 106%
growth (SF-268 CNS): 99.5%
growth (SF-295 CNS): 92.2%
growth (SF-539 CNS): 93.6%
growth (UACC-257 melanoma): 159%
growth (M14 melanoma): 109%
growth (HCT-15 colon): 106%
growth (HT29 colon): 102%
growth (SNB-75 CNS): 89.3%
growth (SNB-19 CNS): 99.8%
growth (U251 CNS): 103%
growth (PC-3 prostate): 122%
growth (SK-MEL-5 melanoma): 98.6%
growth (UACC-62 melanoma): 92.2%
growth (LOX IMVI melanoma): 101%
growth (SK-MEL-28 melanoma): 117%

COc1ccc2c(c1)CCCC21C(=O)Nc2ccccc21 (stereo not drawn)
growth (DU-145 prostate): 103%
growth (MALME-3M melanoma): 102%
growth (MDA-MB-231 breast): 99.4%
growth (RXF 393 renal): 110%
growth (SF-268 CNS): 86.6%
growth (SF-539 CNS): 101%
growth (UACC-257 melanoma): 110%
growth (M14 melanoma): 109%
growth (HCT-15 colon): 97.2%
growth (HT29 colon): 87.4%
growth (SNB-75 CNS): 101%
growth (SNB-19 CNS): 105%
growth (U251 CNS): 99.3%
growth (PC-3 prostate): 104%
growth (SK-MEL-5 melanoma): 103%
growth (UACC-62 melanoma): 106%
growth (LOX IMVI melanoma): 98%
growth (SK-MEL-28 melanoma): 111%

Cc1ccc(O)c(Cc2ccccc2)c1
growth (DU-145 prostate): 108%
growth (MALME-3M melanoma): 143%
growth (MDA-MB-231 breast): 96.7%
growth (RXF 393 renal): 103%
growth (SF-268 CNS): 99.6%
growth (SF-539 CNS): 100%
growth (UACC-257 melanoma): 93.7%
growth (M14 melanoma): 101%
growth (HCT-15 colon): 107%
growth (HT29 colon): 97.2%
growth (SNB-75 CNS): 74.9%
growth (SNB-19 CNS): 96.9%
growth (U251 CNS): 94.6%
growth (PC-3 prostate): 79.9%
growth (SK-MEL-5 melanoma): 109%
growth (UACC-62 melanoma): 90.2%
growth (LOX IMVI melanoma): 96.4%
growth (SK-MEL-28 melanoma): 108%

CCOc1cccc(/C=N/NC(=O)c2ccc(Nc3ccnc(C(F)(F)F)c3)cc2)c1O
growth (DU-145 prostate): 29.8%
growth (MALME-3M melanoma): 19.9%
growth (MDA-MB-231 breast): 27.4%
growth (RXF 393 renal): 22%
growth (SF-268 CNS): 22.7%
growth (SF-295 CNS): 8.46% (active)
growth (SF-539 CNS): 0.3% (active)
growth (UACC-257 melanoma): 12.4%
growth (M14 melanoma): -20.3% (active)
growth (HCT-15 colon): 19.1%
growth (HT29 colon): 49.3%
growth (SNB-75 CNS): 20.6%
growth (SNB-19 CNS): 20%
growth (U251 CNS): 15.9%
growth (PC-3 prostate): 50.8%
growth (SK-MEL-5 melanoma): -54.3% (active)
growth (UACC-62 melanoma): -6.19% (active)
growth (LOX IMVI melanoma): 2.5% (active)
growth (SK-MEL-28 melanoma): 19.2%

CCOc1cccc(/C=N/NC(=O)Cc2ccc(Nc3ccnc(C(F)(F)F)c3)cc2)c1O
growth (DU-145 prostate): 33.2%
growth (MALME-3M melanoma): 34.3%
growth (MDA-MB-231 breast): 26.8%
growth (RXF 393 renal): 51.1%
growth (SF-268 CNS): 18.2%
growth (SF-295 CNS): 47.9%
growth (SF-539 CNS): 17.4%
growth (UACC-257 melanoma): 21.9%
growth (M14 melanoma): 3.19% (active)
growth (HCT-15 colon): 17.3%
growth (HT29 colon): 85%
growth (SNB-75 CNS): 39.4%
growth (SNB-19 CNS): 28%
growth (U251 CNS): 20.6%
growth (PC-3 prostate): 50%
growth (SK-MEL-5 melanoma): -36% (active)
growth (UACC-62 melanoma): -5.55% (active)
growth (LOX IMVI melanoma): 2.43% (active)
growth (SK-MEL-28 melanoma): 60.6%

Nc1c(C(=O)c2ccc(Br)cc2)sc2nc3c(cc12)CCCC3
growth (DU-145 prostate): 92.4%
growth (MALME-3M melanoma): 82.6%
growth (MDA-MB-231 breast): 91%
growth (RXF 393 renal): 62.5%
growth (SF-268 CNS): 101%
growth (SF-295 CNS): 98.2%
growth (SF-539 CNS): 92%
growth (UACC-257 melanoma): 91.9%
growth (M14 melanoma): 82.7%
growth (HCT-15 colon): 80.9%
growth (HT29 colon): 96.6%
growth (SNB-75 CNS): 101%
growth (SNB-19 CNS): 97.3%
growth (U251 CNS): 89.6%
growth (PC-3 prostate): 85.4%
growth (SK-MEL-5 melanoma): 92%
growth (LOX IMVI melanoma): 112%
growth (SK-MEL-28 melanoma): 89%

Cc1nc2n[nH]c(N)c2nc1C
growth (DU-145 prostate): 119%
growth (MALME-3M melanoma): 105%
growth (MDA-MB-231 breast): 120%
growth (RXF 393 renal): 119%
growth (SF-295 CNS): 105%
growth (SF-539 CNS): 103%
growth (UACC-257 melanoma): 96.8%
growth (M14 melanoma): 125%
growth (HCT-15 colon): 103%
growth (HT29 colon): 93.6%
growth (SNB-75 CNS): 93.1%
growth (SNB-19 CNS): 103%
growth (U251 CNS): 107%
growth (PC-3 prostate): 102%
growth (SK-MEL-5 melanoma): 96.6%
growth (UACC-62 melanoma): 106%
growth (LOX IMVI melanoma): 98.9%
growth (SK-MEL-28 melanoma): 105%
